Structures are written as SMILES. This is part of a sample that, as a whole, favours compounds with a hit. Of some 79,000 tested, about 15% had one in any assay. A number with no mark means an inactive call. The source made the active and inactive calls. Rule as the data show it: active = growth inhibition above about 70%; inactive = the rest. Where a SMILES comes first, the peptide text is derived from it. [ ]: non-standard residue; d: D form. The star is where a group is joined. ξ: configuration not given here. X14 = COC1=CC(=O)N(C(=O)C(O*)C(C)C)C1Cc1ccccc1; ξNMe2Val = CC(C)C(C(=O)*)N(C)C; NMeV = CN[CH](C(=O)O)C(C)C

A short description of assay [1]: NCI Yeast Anticancer Drug Screen. Data for the rad50 strain (AID 155).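 Also: 0% = growth of vehicle-only cultures of the same strain.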 The conditions noted are these: S. cerevisiae rad50 strain growth inhibition; at 50.0 µM; active compounds read high. A digest of the protocol: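 Inhibition values express reduced yeast growth in compound-treated cultures relative to vehicle-treated controls.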
Assay [2] in a line: NCI Yeast Anticancer Drug Screen. Data for the mec2-1 strain (AID 157). The conditions noted are these: S. cerevisiae mec2-1 strain, at 50.0 µM, active compounds read high. A digest of the protocol: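 Cells of the genetically defined mec2-1 yeast strain are incubated with test compound. Inhibition of growth is calculated against vehicle-treated controls.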
A short description of assay [3]: NCI Yeast Anticancer Drug Screen. Data for the sgs1 mgt1 strain (AID 161).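 Also: 0% = growth of cultures given vehicle only.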 The note with it: S. cerevisiae sgs1 mgt1 strain, at 50.0 µM, active compounds read high. Put shortly:
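Test agents were incubated with a DNA-repair-mutant yeast strain. Growth was then read and compared against vehicle-treated controls.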

A short description of assay [4]: NCI Yeast Anticancer Drug Screen. Data for the cln2 rad14 strain (AID 165).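 Also: 0% = growth equal to vehicle treated cultures.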 The conditions noted are these: S. cerevisiae cln2 rad14 strain, at 50.0 µM, active compounds read high. A digest of the protocol: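 The screen exposed genetically defined yeast (cln2 rad14) to test compounds and scored growth inhibition relative to vehicle-treated controls.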
The nature of assay [5]: NCI Yeast Anticancer Drug Screen. Data for the bub3 strain (AID 167). The note with it: S. cerevisiae bub3 mutant strain, at 50.0 µM, active compounds read high. Put shortly: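 Steps: expose the mutant yeast strain to compound; grow alongside vehicle-treated cultures; measure growth; express inhibition against the vehicle cultures.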
The nature of assay [6]: NCI Yeast Anticancer Drug Screen. Data for the mlh1 rad18 strain (AID 175). The conditions noted are these: S. cerevisiae mlh1 rad18 strain growth inhibition; at 50.0 µM; active compounds read high. Put shortly:
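Compound-treated yeast growth, normalised to vehicle controls. Strain bears defined DNA repair mutations.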

As to `O=C(NC(Cl)=C(Cl)Cl)P(=O)(c1ccccc1)c1ccccc1`, the growth inhibition in assay [1] was -16.6%; in assay [2] it was -28.3%; in assay [3], 10.8%; in assay [4] it was 17.2%; in assay [5] it was -5.4%; in assay [6] it was 3%.

Take `O=c1[nH]cc(N=Cc2ccccc2F)c(=O)[nH]1.[Cl][Pt][Cl]`: the growth inhibition in assay [1] was 20.6%; in assay [2], 6.15%; in assay [3], 24.7%; in assay [4], 26.9%; in assay [5], -0.2%; in assay [6], 8.95%.

Take `CN(C)C(=O)O/N=C(\c1ccccc1)C(F)(F)F`: the growth inhibition in assay [1] was 35.7%; in assay [2] it was -0.15%; in assay [3] it was 20.5%; in assay [4], 15.4%; in assay [5] it was 20.7%; in assay [6] it was 30.6%.

On to `O=C(COc1ccc(Cl)c(Cl)c1)Nc1ccc[n+](CC(=O)Nc2ccc(S(=O)(=O)F)cc2)c1`, for which the growth inhibition in assay [1] is 32.4%; in assay [2], 41.4%; in assay [3], 32.5%; in assay [4], 96.7% (active); in assay [5] it was 45%; in assay [6], 22.1%.

Regarding `CCCCCCCC(=O)O.[Sn]`, the growth inhibition in assay [1] was -2.25%; in assay [2] it was -7.35%; in assay [3], -9.6%; in assay [4], -45.9%; in assay [5], 12.1%; in assay [6], -19%.

Take `CC(C)OP(=O)(OCCCO)C(Cl)Cl` (stereo not given): the growth inhibition was 0.35% in assay [1]; 17.1% in assay [2]; 1.1% in assay [3]; 2.55% in assay [4]; 3.75% in assay [5]; 0.75% in assay [6].

In the case of `Cc1cc(C)c(C(=O)O)c(C)c1.[Hg]`, the growth inhibition is 99.6% (active) in assay [1]; 99.8% (active) in assay [2]; 99.7% (active) in assay [3]; 99.5% (active) in assay [4]; 99.7% (active) in assay [5]; 99.7% (active) in assay [6].

With `CN(C)C(=O)CCCc1ccc(N(CCCl)CCCl)cc1`, the growth inhibition in assay [1] is 19.6%; in assay [2], -1.85%; in assay [3], 5.3%; in assay [4], 9.55%; in assay [5] it was -0.9%; in assay [6], 9.6%.

Regarding `CCNC(=O)N1CC2CCC(C1)N2C`, the growth inhibition is -1.15% in assay [1]; 7.85% in assay [2]; 6.45% in assay [3]; -39.1% in assay [4]; -18.8% in assay [5]; 8.45% in assay [6].

Regarding `ClC12OOC(c3ccccc3)(O1)C(c1ccccc1)c1ccccc12` (stereo not given), the growth inhibition in assay [1] was 14.2%; in assay [2], 24.1%; in assay [3] it was 34.9%; in assay [4] it was 51.9%; in assay [5], 10.8%; in assay [6], 44.5%.

In the case of `CC(=O)C1(O)CCC2(O)C3(O)CC=C4CC(O)CCC4(C)C3CC(OC(=O)c3ccc(O)cc3)C12C` (stereo not given), the growth inhibition is 8.5% in assay [1]; 2.85% in assay [2]; -12.8% in assay [3]; -1.7% in assay [4]; -1.6% in assay [5]; -50.4% in assay [6].

Regarding `O=C1OC[C@@H]2Cc3c([nH]c4ccccc34)[C@@H](c3cc(O)c(O)c(O)c3)N12`, the growth inhibition in assay [1] was 12.1%; in assay [2] it was -1.2%; in assay [3], 20.8%; in assay [4], 7.4%; in assay [5], 10.7%; in assay [6], -51.6%.

As to `CC(=O)O[C@@]12CO[C@@H]1CC(O)[C@@]1(C)C(=O)[C@H](O)C3=C(C)C(O)C[C@@](O)(C(OC(=O)c4ccccc4)C12)C3(C)C` (stereo not given in full), the growth inhibition in assay [1] is -12.8%; in assay [2], -28.4%; in assay [3], -12.3%; in assay [4], -5.9%; in assay [5] it was -29.4%; in assay [6] it was -8.65%.

As for `COC1=CC(=O)N(C(=O)C(OC(=O)C2CCCN2C(=O)C2CCCN2C(=O)C(C(C)C)N(C)C(=O)C(NC(=O)C(C(C)C)N(C)C)C(C)C)C(C)C)C1Cc1ccccc1` (stereo not given) (ξNMe2Val-V[NMeV]PP-X14; configuration not given here), the growth inhibition in assay [1] was 16.9%; in assay [2], -21.4%; in assay [3] it was -4.25%; in assay [4] it was -7.6%; in assay [5], 28.9%; in assay [6], -32.6%.

For `NNC(=S)N/N=C(\C(=O)Nc1cccc(O)c1)C1C(=O)NC(=S)NC1=O`, the growth inhibition is -6.65% in assay [1]; -10.6% in assay [2]; -13.7% in assay [3]; -0.05% in assay [4]; 2.55% in assay [5]; -17.9% in assay [6].

As for `OC1(C#[C][Hg][C]#CC2(O)CCCCC2)CCCCC1`, the growth inhibition is 95.2% (active) in assay [1]; 89.5% (active) in assay [2]; 90.7% (active) in assay [3]; 97.3% (active) in assay [4]; 97.4% (active) in assay [5]; 95.4% (active) in assay [6].

As for `O=NNc1cc(=O)[nH]c(=O)[nH]1`, the growth inhibition in assay [1] was 5.4%; in assay [2], -4.5%; in assay [3] it was -3.85%; in assay [4], -39.2%; in assay [5], -7.6%; in assay [6], -6.5%.

Consider `O=C1NCN(c2ccccc2)C12CCN(CCCS(=O)(=O)c1ccccc1)CC2`, for which the growth inhibition in assay [1] is -22.4%; in assay [2] it was -13.6%; in assay [3], -9.55%; in assay [4], -22.6%; in assay [5], 3.5%; in assay [6] it was -18%.

For the compound `Nc1nc(=S)nc(N)[nH]1`, the growth inhibition in assay [1] was 21.6%; in assay [2] it was 11.2%; in assay [3], -7.9%; in assay [4], -18.5%; in assay [5] it was 14.6%; in assay [6], -2.5%.

On to `C=CCN1CN(c2ccccc2)C2(CCN(CCCC3(c4ccc(F)cc4)OCCO3)CC2)C1=O`, for which the growth inhibition is -18.1% in assay [1]; -7.55% in assay [2]; 1.4% in assay [3]; 0.4% in assay [4]; 0.7% in assay [5]; -13.8% in assay [6].
